Screening results from PubChem.
NPC1 promoter act = NPC1 promoter activation; Huh7 NPC1 promoter luciferase reporter, 24 h; Potency, µM (titrated, usually from 9.22 µM), usual class: activators; 320,000 compounds, 2.4% hits; AID 485313; further: nearly all actives have a fitted effect of over 60% in size
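Cells: Huh7 expressing luciferase under the NPC1 promoter, 1500/well. Seeded 2 h, compound added, incubated 24 h at 37 °C. Luciferase reagent, 10 min ambient, then luminescence.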
ELG1 genotoxic = induces genotoxicity in HEK293T cells with luciferase-tagged ELG1 | HEK293T ELG1-luciferase reporter, luminescence, 16 h | Potency, µM (doses to about 46 µM), most hits filed as activators | 330,000 compounds, 1.3% hits | AID 504466; further: nearly all actives have a fitted effect of over 60% in size
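Reporter readout depends on ELG1 protein level, which increases with genetic stress. After 16 hr compound exposure at 37 °C, luciferase activity was quantified using ONE-Glo.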
SMN2 splice enh = enhancers of SMN2 splice variant expression; HEK293 SMN2-luciferase splicing reporter, luminescence, 30-36 h; Potency, µM (titrated, usually from 46.1 µM), actives largely listed as activators; 210,000 compounds, 2.8% hits; further: nearly all actives have a fitted effect of over 55% in size
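HEK293 cells carry an SMN2 minigene-luciferase reporter in which exon 7 inclusion puts luciferase in frame. Cells were seeded at 2000 cells/well, attached for 10-12 hours, then exposed to compounds for 30-36 hours at 37C before ONE-Glo luminescence.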
Rab9 promoter act = activates the Rab9 promoter; Huh7 Rab9 promoter-luciferase reporter, luminescence, 24 h; Potency, µM (doses to about 9.22 µM), hits mostly activators; 320,000 compounds, 2.8% hits; AID 485297; further: nearly all actives have a fitted effect of over 60% in size
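Cell-based reporter: Huh7 stable for Rab9 promoter-driven luciferase, plated in reduced-serum medium with 10% FBS at 1500 cells/well, compound-treated 24 h at 37 °C, luminescence read after 10 min reagent.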
FLuc counter = counter-screen for miR-21 project: firefly luciferase inhibitors or activators; P08659; purified FLuc, Km substrates, luminescence inhibition; Potency, µM (titrated, usually from 57.5 µM), usual class: inhibitors; 360,000 compounds, 6.9% hits; further: nearly all actives have a fitted effect of over 55% in size
Target sequence (P08659 whole entry, looked up): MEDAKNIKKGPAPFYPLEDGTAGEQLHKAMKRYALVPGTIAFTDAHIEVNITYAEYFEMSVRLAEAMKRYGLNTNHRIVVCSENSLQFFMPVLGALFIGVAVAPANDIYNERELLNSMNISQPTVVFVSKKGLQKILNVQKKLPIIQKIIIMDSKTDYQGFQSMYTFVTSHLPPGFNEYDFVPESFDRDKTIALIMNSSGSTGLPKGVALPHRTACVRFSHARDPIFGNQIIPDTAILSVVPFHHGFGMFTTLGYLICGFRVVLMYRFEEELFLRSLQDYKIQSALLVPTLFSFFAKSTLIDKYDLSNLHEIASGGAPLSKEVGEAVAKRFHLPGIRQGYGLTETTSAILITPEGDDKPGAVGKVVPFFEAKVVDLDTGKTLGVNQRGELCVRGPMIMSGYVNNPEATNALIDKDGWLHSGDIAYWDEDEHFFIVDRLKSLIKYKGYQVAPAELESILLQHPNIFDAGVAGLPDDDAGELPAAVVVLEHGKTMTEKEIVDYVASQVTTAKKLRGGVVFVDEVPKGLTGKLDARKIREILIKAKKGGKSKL
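Biochemical qHTS of compounds, final roughly 60 µM downward over six points, against 10 nM purified firefly luciferase using Km concentrations of substrates (10 uM D-luciferin, 10 uM ATP) in Tris acetate pH 7.5 buffer; luminescence output.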
Luc counter = Kinase-Glo luciferase inhibition (counter-screen); 200,000 compounds, 0.28% hits; Kinase-Glo luciferase, ATP luminescence, 8 min; Potency, µM (doses to about 38.3 µM), most hits filed as inhibitors; Q27757; AID 1379; further: nearly all actives have a fitted effect of over 60% in size
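Compound is pinned into ATP-containing buffer (10 uM ATP, imidazole pH 7.2, 7 mM MgCl2). Kinase-Glo luciferase reagent is then added. Light output is recorded following an 8-min room-temperature incubation.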
A number is an active result; - = inactive; ? = inconclusive; . = not tested or not shown; [ ] = remark or other dose. Rows were chosen to be rich in hits. Some 7.3% of all compounds tested hit in one or more screens of this group. The call rests on the fitted dose curve; in most records, active means well fitted curve in the direction sought with a large enough effect; inconclusive means small, poorly fitted or top-dose-only effect, or another doubt; inactive means no such curve, though single readings can be large; an effect the other way counts as inactive or inconclusive.

SMILES	NPC1 promoter act	ELG1 genotoxic	SMN2 splice enh	Rab9 promoter act	FLuc counter	Luc counter
COC(=O)[C@H](CCSC)NC(=O)c1cccnc1SC	-	-	.	-	-	.
O=C(/C=C/c1ccccc1)N1CCC[C@H]1CO	-	-	-	-	-	-
CCC1Sc2ccccc2N(CC(=O)NC2CCCC2)C1=O (stereo unspecified)	-	-	-	-	-	-
C/C(=N\OC(=O)NC1CCCCC1)c1sc(-c2ccccc2)nc1C	-	-	-	-	?	-
CCC(=O)Nc1ccc(-c2nc3ccccc3c(=O)o2)cc1	-	-	-	-	1.3µM	-
CCN1C(=O)c2ccc(-c3nc4ccccc4c(=O)o3)cc2C1=O	-	-	.	-	-	.
CC1CCCN(C(=O)c2cc3ccc4cccnc4c3[nH]2)C1 (stereo unspecified)	.	.	.	.	0.43µM	.
Cc1nc(Cl)sc1C(=O)Nc1ccccc1Cl	-	-	.	-	-	.
c1ccc(OCc2nc(-c3ccncc3)no2)cc1	-	-	.	?	?	-
COC(=O)c1cn[nH]c1NC(=S)Nc1ccc(Cl)c(Cl)c1	0.63µM	0.41µM	10µM	0.35µM	0.43µM	-
COc1ccc(-c2nc(-c3ccncc3)no2)c(OC)c1	?	2.9µM	.	0.71µM	0.95µM	.
O=C(Cc1ccc(Br)cc1)N1CCCCCC1	?	21µM	10µM	-	?	-
Cc1cc(N)n2ncc(-c3ccc(F)cc3)c2n1	?	16.4µM	?	3.16µM	10.7µM	-
COC(=O)c1ccccc1	.	.	-	.	.	.
O=C(NCCc1ccccc1)c1cccc(Br)c1	3.5µM	?	.	2µM	21µM	.
CCOC(=O)NC(=O)CSc1nc(C)cc(C(F)(F)F)c1C#N	-	-	-	-	-[2.3 µM]	-
Cc1ccc(Nc2cc(C)nc(-c3ccccc3O)n2)cc1	-	?	-	-	24µM	-
CCN(CC)c1ccc(N=Cc2ccc(N(CC)CC)cc2O)cc1	-	-	-	-	-	-
c1ccc2[nH]c(SCc3ccc(-c4nnco4)cc3)nc2c1	?	?	-	3.5µM	11µM	-
COc1ccc(C(=O)OC2=C(C(=O)c3ccccc3)N(C)S(=O)(=O)c3ccccc32)cc1OC	.	.	-	.	-	.
CC(=O)c1c(C)[nH]c(C(=O)Nc2ccc(C)cc2Br)c1C	3.5µM	?	.	0.89µM	?	.
O=C(CC(c1cccs1)S(=O)(=O)c1ccccc1)c1ccc(F)cc1 (stereo unspecified)	-	-	-	-	3.4µM	-
O=C1CC(c2ccc(O)c(O)c2)Oc2cc(O)cc(O)c21 (stereo unspecified)	-	-	-	-	-	-
Cc1noc(C)c1COC(=O)c1cc(C)n(-c2ccccc2)c1C	-	?	-	?	15µM	-
O=C(Nc1ccc2c(c1)OCO2)c1ccc(=O)[nH]n1	-	-	.	?	?	.
SMILES	NPC1 promoter act	ELG1 genotoxic	SMN2 splice enh	Rab9 promoter act	FLuc counter	Luc counter
CCOc1ccc(C(=O)NCC2OCCc3ccccc32)cc1 (stereo unspecified)	-	-	-	-	17µM	-
O=C(Nc1nc2c(Cl)ccc(Cl)c2s1)c1ccco1	-	-	-	-	?	-
Cc1ccc2nc(-c3cccc(Br)c3)cc(C(=O)NC3=NCCS3)c2c1	-	-	-	-	5.4µM	-
Cc1cccnc1NC(=O)Cn1nc([N+](=O)[O-])cc1C	-	-	-	-	-	-
CCOc1cc(/C=C\c2nc(O)c([N+](=O)[O-])c(=O)[nH]2)ccc1OC(C)C	-	-	.	-	-	.
C=CCC1(CC=C)CCCN1C(=O)C1CCC(=O)N(CCc2ccccc2)C1 (stereo unspecified)	4µM	?	.	2.8µM	11µM	.
Cn1cc(C(=O)N/N=C/c2ccc3c(c2)OCO3)c2ccccc21	?	-	.	?	8.5µM	.
CCc1ccccc1NC(=O)C1CCCN(C(=O)c2cnn(-c3ccccc3)c2-n2cccc2)C1 (stereo unspecified)	.	.	-	.	-	.
COc1ccc2c(c1)c1c(c(=O)n(-c3ccccc3C)c(=O)n1CC(=O)Nc1c(C)cccc1C)n2C	.	.	.	.	-	.
